Measurements as given in PubChem BioAssay AID1159580 (chemical genetic matrix, 2015).
Several values for one entry are separate records, joined by “and”; a condition that tells them apart may be missing. Equal entries are not always repeated. About 2,000 (36%) of roughly 5,500 compounds were called active. Roughly 18% stayed inconclusive and do not appear here. Cut-off read from the data, not from the text of the source: active = normalized growth mostly below about 0.91 (no sharp cut-off); inconclusive = no clear call, values can overlap the other calls; inactive = mostly above about 0.92. The list shows a part of the results.

Experiment: chemical genetic growth profiling, strain panel (AID 1159580);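 note: tested at 20 µM; growth read once vehicle control cultures reached saturation at 30 °C; 1 = growth at the plate median or of vehicle wells; lower values mean less growth of the strain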
Conditions: S. cerevisiae deletion strains, growth OD

Measured: normalized growth

O=C1C=CC2=C3c4cc(O)c(O)cc4C[C@@]3(O)COC2=C1
inactive: locus YAL021C, strain ccr4, hits give low values 0.965 | locus YAL026C, strain drs2, hits give low values 0.973 | locus YAL030W, strain snc1, hits give low values 0.979 | locus YBL061C, strain skt5, hits give low values 0.992 | locus YBR009C, strain hhf1, hits give low values 0.984 | locus YBR021W, strain FUR4, hits give low values 1.01 | locus YBR023C, strain chs3, hits give low values 0.99 | locus YBR171W, strain sec66, hits give low values 0.988 | locus YBR229C, strain ROT2, hits give low values 0.998 | locus YBR231C, strain swc5, hits give low values 0.978 | locus YBR279W, strain paf1, hits give low values 0.985 | locus YCL011C, strain gbp2, hits give low values 0.975 | locus YCL016C, strain dcc1, hits give low values 0.95 | locus YCL029C, strain bik1, hits give low values 1 | locus YCL061C, strain MRC1, hits give low values 0.98 | locus YCL069W, strain vba3, hits give low values 0.981 | locus YCR088W, strain abp1, hits give low values 0.99 | locus YDL005C, strain med2, hits give low values 0.966 | locus YDL035C, strain GPR1, hits give low values 1.03 | locus YDL040C, strain nat1, hits give low values 0.97 | locus YDL074C, strain BRE1, hits give low values 1 | locus YDL101C, strain DUN1, hits give low values 0.981 | locus YDL134C, strain PPH21, hits give low values 0.998 | locus YDL185W, strain tfp1, hits give low values 0.985 | locus YDL192W, strain arf1, hits give low values 1.01 | locus YDR001C, strain nth1, hits give low values 0.978 | locus YDR069C, strain doa4, hits give low values 0.94 | locus YDR101C, strain arx1, hits give low values 1.05 | locus YDR137W, strain rgp1, hits give low values 1.01 | locus YDR150W, strain NUM1, hits give low values 1 | locus YDR159W, strain sac3, hits give low values 0.986 | locus YDR162C, strain NBP2, hits give low values 1.03 | locus YDR195W, strain ref2 0.939 | locus YDR297W, strain sur2, hits give low values 0.981 | locus YDR318W, strain mcm21, hits give low values 0.998 | locus YDR334W, strain swr1, hits give low values 0.967 | locus YDR335W, strain msn5, hits give low values 0.969 | locus YDR388W, hits give low values 1 | locus YDR392W, strain spt3, hits give low values 0.95 | locus YDR502C, strain sam2, hits give low values 0.999 | locus YEL003W, strain gim4, hits give low values 0.989 | locus YEL037C, strain rad23, hits give low values 0.981 | locus YEL061C, strain CIN8 (second series), hits give low values 0.975 | locus YER015W, strain faa2, hits give low values 0.982 | locus YER016W, strain bim1, hits give low values 0.976 | locus YER110C, hits give low values 0.986 | locus YER111C, strain swi4, hits give low values 0.98 | locus YER155C, strain BEM2 (second series), hits give low values 0.972 | locus YER155C, strain BEM2, hits give low values 1.02 | locus YER167W, strain BCK2, hits give low values 1.01 | locus YFR010W, strain ubp6, hits give low values 0.963 | locus YGL078C, strain dbp3, hits give low values 0.967 | locus YGL086W, strain mad1, hits give low values 1.01 | locus YGL167C, strain pmr1, hits give low values 0.964 | locus YGL173C, strain kem1, hits give low values 0.977 | locus YGL227W, strain vid30, hits give low values 0.989 | locus YGL240W, strain doc1, hits give low values 0.985 | locus YGL248W, strain PDE1, hits give low values 0.981 | locus YGL253W, strain hxk2, hits give low values 0.978 | locus YGR135W, strain pre9, hits give low values 0.954 | locus YGR252W, strain gcn5, hits give low values 0.939 | locus YHR013C, strain ard1, hits give low values 0.954 | locus YHR027C, strain rpn1, hits give low values 0.972 | locus YHR030C, strain SLT2, hits give low values 1.03 | locus YHR079C, strain IRE1 (second series), hits give low values 1 | locus YHR079C, strain IRE1, hits give low values 1.02 | locus YHR094C, strain hxt1, hits give low values 0.994 | locus YHR129C, strain ARP1, hits give low values 0.997 | locus YHR142W, strain chs7, hits give low values 0.963 | locus YHR200W, strain rpn10, hits give low values 0.991 | locus YIL066C, strain RNR3, hits give low values 1.01 | locus YIL073C, strain SPO22, hits give low values 0.996 | locus YIL125W, strain kgd1, hits give low values 0.994 | locus YIR030C, strain dcg1, hits give low values 0.999 | locus YJL092W, strain hpr5, hits give low values 0.991 | locus YJL095W, strain BCK1 (second series), hits give low values 0.975 | locus YJL095W, strain BCK1, hits give low values 0.979 and 1.04 | locus YJL115W, strain asf1, hits give low values 0.975 | locus YJL129C, strain trk1, hits give low values 1 | locus YJL134W, strain LCB3, hits give low values 1.01 | locus YJL154C, strain vps35, hits give low values 0.981 | locus YJL164C, strain tpk1, hits give low values 0.962 | locus YJL166W, strain qcr8, hits give low values 0.979 | locus YJL168C, strain set2, hits give low values 0.996 | locus YJL187C, strain SWE1 (second series), hits give low values 0.96 | locus YJL187C, strain SWE1, hits give low values 0.988 | locus YJR043C, strain POL32, hits give low values 1.03
